Shown are actives, neighbours in structure and some others; about 4.3% of the full set was active somewhere.
rCAG RNA binder: molecules binding r(CAG) RNA repeats. AID 651821. actives 1.3% (n = 370,000). r(CAG) RNA repeat, TO-PRO-1 dye displacement fluorescence. inhibition, % at 3 µM;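 active means inhibition above the plate cutoff, the mean of all test compounds on that plate plus 3 SD, cut at about 35% in these data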;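 further: higher means more dye released from RNA so lower well fluorescence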
NadD block: blocks S. aureus nicotinate mononucleotide adenylyltransferase | actives 0.78% (n = 360,000) | purified NadD enzyme, colorimetric absorbance read-out | AID 602399 | inhibition, % at 20 µM; in the data active means inhibition above about 26%
FAS TE block: blocks the thioesterase domain of human fatty acid synthase. P49327. recombinant FAS-TE, OMFH fluorogenic substrate, fluorescence endpoint. inhibition, % at 15 µM. actives 0.67% (n = 360,000). AID 602261;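 active means compounds whose normalised, plate-corrected inhibition of enzyme fluorescence in the single-dose primary screen is 50% or more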
Target sequence (P49327 whole entry, looked up, the tested form may be a part): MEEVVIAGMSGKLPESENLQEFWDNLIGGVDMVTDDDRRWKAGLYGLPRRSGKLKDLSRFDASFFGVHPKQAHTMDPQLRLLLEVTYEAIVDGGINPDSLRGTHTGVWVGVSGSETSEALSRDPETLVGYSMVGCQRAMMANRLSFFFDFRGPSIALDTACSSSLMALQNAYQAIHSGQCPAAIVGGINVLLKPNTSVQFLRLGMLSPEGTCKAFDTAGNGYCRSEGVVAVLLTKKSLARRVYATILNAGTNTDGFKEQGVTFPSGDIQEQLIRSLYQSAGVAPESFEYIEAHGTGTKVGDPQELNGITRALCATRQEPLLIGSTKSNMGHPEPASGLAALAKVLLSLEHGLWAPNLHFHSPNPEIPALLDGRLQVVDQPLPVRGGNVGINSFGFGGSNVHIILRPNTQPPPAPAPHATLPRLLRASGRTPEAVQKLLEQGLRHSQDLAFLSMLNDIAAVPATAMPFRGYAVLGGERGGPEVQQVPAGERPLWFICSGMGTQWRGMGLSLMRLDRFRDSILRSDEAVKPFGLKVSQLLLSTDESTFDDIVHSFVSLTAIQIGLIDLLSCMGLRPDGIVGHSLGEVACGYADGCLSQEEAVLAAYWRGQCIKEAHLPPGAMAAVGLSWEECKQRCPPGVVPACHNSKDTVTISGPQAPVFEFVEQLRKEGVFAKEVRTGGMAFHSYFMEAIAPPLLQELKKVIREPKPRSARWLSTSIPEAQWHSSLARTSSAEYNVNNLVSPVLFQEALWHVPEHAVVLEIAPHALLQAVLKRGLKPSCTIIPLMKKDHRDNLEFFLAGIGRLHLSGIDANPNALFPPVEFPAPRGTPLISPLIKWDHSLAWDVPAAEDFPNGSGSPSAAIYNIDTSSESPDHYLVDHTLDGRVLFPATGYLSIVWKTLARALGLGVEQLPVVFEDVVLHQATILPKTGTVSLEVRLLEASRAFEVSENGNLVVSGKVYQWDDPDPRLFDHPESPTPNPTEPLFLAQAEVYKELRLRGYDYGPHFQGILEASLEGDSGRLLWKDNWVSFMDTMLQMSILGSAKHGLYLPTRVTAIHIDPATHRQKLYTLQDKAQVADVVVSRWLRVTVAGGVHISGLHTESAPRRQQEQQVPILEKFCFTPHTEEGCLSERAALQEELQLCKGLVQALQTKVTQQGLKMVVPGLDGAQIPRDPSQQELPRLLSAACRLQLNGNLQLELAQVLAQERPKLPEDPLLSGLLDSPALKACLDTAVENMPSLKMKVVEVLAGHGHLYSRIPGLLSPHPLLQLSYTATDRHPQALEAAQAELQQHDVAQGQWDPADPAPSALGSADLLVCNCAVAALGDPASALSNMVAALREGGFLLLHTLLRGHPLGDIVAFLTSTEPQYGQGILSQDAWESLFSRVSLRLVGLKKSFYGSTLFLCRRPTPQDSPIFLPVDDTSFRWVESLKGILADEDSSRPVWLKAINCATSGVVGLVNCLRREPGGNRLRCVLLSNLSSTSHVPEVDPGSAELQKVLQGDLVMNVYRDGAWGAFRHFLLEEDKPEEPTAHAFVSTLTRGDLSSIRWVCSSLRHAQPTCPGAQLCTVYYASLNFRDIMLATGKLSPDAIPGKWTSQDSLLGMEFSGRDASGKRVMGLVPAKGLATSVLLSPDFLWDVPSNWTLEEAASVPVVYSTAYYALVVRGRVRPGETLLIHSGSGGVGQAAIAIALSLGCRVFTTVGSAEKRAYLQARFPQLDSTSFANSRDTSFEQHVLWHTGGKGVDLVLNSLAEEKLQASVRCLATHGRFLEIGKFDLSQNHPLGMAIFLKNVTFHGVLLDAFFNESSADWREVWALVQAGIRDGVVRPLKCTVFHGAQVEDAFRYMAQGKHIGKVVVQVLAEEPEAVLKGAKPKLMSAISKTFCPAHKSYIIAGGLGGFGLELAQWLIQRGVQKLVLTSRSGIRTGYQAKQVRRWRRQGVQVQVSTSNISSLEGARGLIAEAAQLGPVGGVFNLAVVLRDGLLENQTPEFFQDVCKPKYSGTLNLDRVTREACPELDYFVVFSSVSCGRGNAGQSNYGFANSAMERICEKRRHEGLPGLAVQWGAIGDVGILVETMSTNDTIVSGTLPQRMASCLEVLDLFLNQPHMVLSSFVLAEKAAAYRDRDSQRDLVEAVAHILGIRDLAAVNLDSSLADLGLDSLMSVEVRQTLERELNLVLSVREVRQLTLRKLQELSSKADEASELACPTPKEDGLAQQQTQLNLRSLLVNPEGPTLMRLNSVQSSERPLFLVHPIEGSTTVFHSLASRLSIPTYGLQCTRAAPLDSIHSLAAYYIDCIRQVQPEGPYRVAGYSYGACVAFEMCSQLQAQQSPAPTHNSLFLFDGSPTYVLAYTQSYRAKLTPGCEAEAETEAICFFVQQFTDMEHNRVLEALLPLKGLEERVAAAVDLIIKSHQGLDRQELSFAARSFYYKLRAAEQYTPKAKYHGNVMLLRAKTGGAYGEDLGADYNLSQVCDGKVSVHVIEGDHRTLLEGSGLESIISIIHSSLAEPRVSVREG
NR3A LBD binder: NR3A (human) ligand-binding domain modulation. NR3A LBD differential scanning fluorimetry, Tm shift; 0% = protein alone, 100% = glycine-bound protein. Tm shift relative to glycine control, % at 25 µM. actives 2.5% (n = 340,000). AID 1259313;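 active means melting temperature shift of at least 10% of the positive control shift, at one fixed dose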
Large screens that a line does not name were inactive.

O=C1CC(SC(=NCc2ccc3c(c2)OCO3)Nc2ccccc2)C(=O)N1c1ccccc1 (centres undefined)	none
Cc1cc(C)cc(C(=O)OCCCN(C)C2CN(Cc3cn(Cc4ccccc4F)nn3)S(=O)(=O)C2)c1 (centres undefined)	none (no result: NadD block, FAS TE block, NR3A LBD binder)
O=C(N/N=C/c1cccs1)c1c[nH]c2ccccc12	NR3A LBD binder 14
Cc1ccc(NC(=O)c2cc(-c3cc(Cl)ccc3O)n[nH]2)cc1C	NR3A LBD binder 29.2
CCCCOc1ccc(/C=C/C(=O)Nc2ccc(C(N)=O)cc2)cc1	NR3A LBD binder 22
CC(C)(C)S(=O)N1Cc2cc(C(=O)NCc3ccc(Oc4ccccc4)cc3)nc(-c3cccc(-c4cc5ccccc5o4)c3)c2[C@@H]1CCO (some centres undefined)	NadD block 32.5 (no result: rCAG RNA binder, NR3A LBD binder)
O=C(Nc1cc([N+](=O)[O-])c2[nH]c(=O)c3ccccc3c2c1)C(F)(F)F	NR3A LBD binder 44
O=C(N=Nc1c(O)[nH]c2ccc(Br)cc12)c1cc(-c2cccs2)nc2ccccc12	NadD block 44.0
CC(C)CN1C[C@@H]2CSCCS(=O)(=O)N2C1=O	none (no result: NadD block, FAS TE block, NR3A LBD binder)
CN(C)c1nc(N2CCN(c3ccc(F)cc3)CC2)c(C#N)c(=O)o1	none
C#CCOCCOCCOCCNc1nc(N2CCN(C(=O)CCCCCCCCCCNC(=O)[C@H](CCCCN)n3cc(CCO)nn3)CC2)nc(N2CCN(C(=O)CCCCCCCCCCNC(=O)[C@H](CCCCN)n3cc(C[C@@H](C)CC)nn3)CC2)n1	NR3A LBD binder 19.9 (no result: rCAG RNA binder, NadD block, FAS TE block)
Cn1c(=O)cc(C(=O)N/N=C/c2ccc(Cl)cc2)[nH]c1=O	NR3A LBD binder 13
O=C(COC(=O)Cc1c[nH]c2ccccc12)Nc1ccccc1	none
Cc1cc(C)cc([C@H]2C[C@]34CN(Cc5ccccc5)S(=O)(=O)[C@H]3C[C@H]2O4)c1	none (no result: NadD block, FAS TE block, NR3A LBD binder)
CNC(=O)/C(C#N)=C\c1cc(C)n(-c2ccc(N3CCOCC3)cc2)c1C	none
COc1ccc(Cl)cc1NC(=O)c1ccco1	none
CSC1=NSC2=NC(=O)/C(=C\c3cccs3)C(=N)N12	none
COc1cccc(Nc2nc(-c3cccc(N4C(=O)c5ccccc5C4=O)c3)cs2)c1	NR3A LBD binder 33
Nc1ccc(C(=O)OCc2nc3cc4ccccc4cc3[nH]2)cc1	none
COc1cccc(-c2nnc(SCC(=O)Nc3ccc(Oc4ccccc4)cc3)n2Cc2ccco2)c1	none (no result: NadD block, FAS TE block, NR3A LBD binder)
N#Cc1c(NC(=O)Cn2c(=O)oc3ccccc32)oc(-c2ccccc2)c1-c1ccccc1	NR3A LBD binder 11
Cc1cc(C)cc(C(=O)OCCCN(C)C2CN(Cc3cn(Cc4ccccc4Cl)nn3)S(=O)(=O)C2)c1 (centres undefined)	none (no result: NadD block, FAS TE block, NR3A LBD binder)
O=C(Nc1ccc2c(c1)OCCO2)c1ccc(Cl)c(Cl)c1	none
O=C(NCc1ccncc1)c1ccc(Cl)c(S(=O)(=O)N2CCOCC2)c1	NR3A LBD binder 321.5
COC(=O)[C@@]12CCCCC3=C1N(CCC3)C(=O)[C@H]2CC(=O)NCc1ccccc1	none (no result: NadD block, FAS TE block, NR3A LBD binder)
CCOC(=O)Cn1cc(CN2C(C(=O)OC)CN(Cc3ccc(OC)cc3)CCS2(=O)=O)nn1 (centres undefined)	none (no result: NadD block, FAS TE block, NR3A LBD binder)
CC(C)N(Cc1cn(Cc2ccccc2)nn1)S(=O)(=O)c1ccccc1Br	none (no result: NadD block, FAS TE block, NR3A LBD binder)
O=C(O)c1cc([N+](=O)[O-])c(Sc2nc3ccccc3[nH]2)c([N+](=O)[O-])c1	none
CC(=O)c1cccc(CN2CCCC(C(=O)Nc3cccc(-n4cccn4)c3)C2)c1 (centres undefined)	NR3A LBD binder 10.0
COc1ccc([N+](=O)[O-])cc1NC(=O)C(C)OC(=O)Cc1ccc(OC)c(OC)c1 (centres undefined)	none
O=C(Nc1ccc2oc(-c3ccncc3)nc2c1)c1ccccc1F	none
CCCCn1c(/N=C/c2c[nH]c3ccccc23)nc2ccccc21	NR3A LBD binder 23
CC(=O)Nc1ccc(S(=O)(=O)Nc2nc3ccccc3nc2-n2ccc(=NC(=O)c3ccc(F)cc3)cc2)cc1	NR3A LBD binder 36
C=CCCC1CN(Cc2ccc(OC)cc2)S(=O)(=O)c2c(Oc3ccc(C)cc3)cccc2O1 (centres undefined)	none (no result: NadD block, FAS TE block, NR3A LBD binder)
O=C(N/N=C/c1cccc(C(F)(F)F)c1)c1cc2c(s1)-c1ccccc1CC2	NR3A LBD binder 14
O=C(O)COc1ccccc1/C=N/NC(=O)CSc1nc2ccccc2c(=O)n1-c1ccc(Cl)cc1	none
CC(/C=C/c1ccccc1F)=N\NC(=O)c1cccc(F)c1	NR3A LBD binder 22.0
Fc1ccc2[nH]c3c(c2c1)CN(C(=S)NCc1ccccc1)CC3	NR3A LBD binder 29
Cc1nn(-c2ccccc2)c(N)c1C1(O)C(=O)Nc2ccc([N+](=O)[O-])cc21 (centres undefined)	none
COC(=O)[C@]12C[C@H](CC(=O)NCc3ccc(C)o3)C(=O)N(Cc3ccc4c(c3)OCO4)C1=C[C@H](C(C)C)O[C@@H]2C1CC1	none (no result: NadD block, FAS TE block, NR3A LBD binder)
O=C(N[C@H](C(=O)N1CCC[C@H]1C(=O)NCCc1ccccc1Cl)C1CCCCC1)c1cccs1	none (no result: NadD block, FAS TE block, NR3A LBD binder)
CC(=O)Nc1ccc(-c2nc3ccc(NC(C)=O)cc3o2)cc1	NR3A LBD binder 11
COC(=O)C1=C(NC(=O)COc2ccc(Cl)cc2Cl)CCS1	NR3A LBD binder 15
O=S(=O)(N[C@H]1C[C@@H](NS(=O)(=O)OCC(Cl)(Cl)Cl)C2CCCCC21)OCC(Cl)(Cl)Cl (some centres undefined)	NR3A LBD binder 18
Nc1[nH]c(C(=O)c2ccccc2)c(-c2cccc(C(F)(F)F)c2)c1C(=O)NCCc1c[nH]c2ccccc12	none (no result: NadD block, FAS TE block, NR3A LBD binder)
CS(=O)(=O)N1CCc2cc(C(=O)Nc3cccc([N+](=O)[O-])c3)ccc21	NR3A LBD binder 31
C[C@@]12C(=O)N(c3cccc(Cl)c3)C(=O)N1[C@@H]1c3ccccc3OC[C@@H]1[C@H]2c1ccccc1	none
Cc1ccc2c(c1)C(=O)CC(c1ccccc1)S2 (centres undefined)	NR3A LBD binder 13
CCCc1nn2c(=O)cc(CSCC(=O)Nc3ccc(C)cc3)nc2s1	none
CCOc1ccc2nc(SCc3cccc(C)c3)nc(C)c2c1	NR3A LBD binder 15
COc1ccc2nc(NC(=O)/C=C/c3ccc4c(c3)OCO4)sc2c1	none (no result: NadD block, FAS TE block, NR3A LBD binder)
Cc1nc(-c2cccc(NC(=O)c3ccc(-n4nccc4C)cc3)c2)cs1	NR3A LBD binder 23
O=C(O)C1Nc2ccc(Br)cc2C2C=CCC12 (centres undefined)	NadD block 31 (no result: rCAG RNA binder)
CN(Cc1ccccc1)C(=O)c1cccc(NC(=O)Cc2ccc(NC(=O)C3CCN(C(=O)CCc4ccccc4)CC3)cc2)c1	NR3A LBD binder 17
Clc1ccc2c(N/N=C/c3ccc(Br)cc3)ccnc2c1	NR3A LBD binder 33.1
CC1=Nc2ccccc2/C1=C\c1sc(Nc2ccc(C)cc2)nc1O	NR3A LBD binder 21
COC(=O)[C@]12C[C@H](CC(=O)NCCc3ccccc3OC)C(=O)N(CCc3ccc(OC)c(OC)c3)C1=C[C@H](C(C)(C)C)O[C@@H]2C	none (no result: NadD block, FAS TE block, NR3A LBD binder)
CC1Oc2ccccc2C=C1/C=N/NC(=O)c1ccccc1O (centres undefined)	NR3A LBD binder 13
Cc1ccc(NC(=O)CSc2ccc(-c3ccc4c(c3)OCO4)nn2)cc1F	none
COc1ccc(NC(=O)Nc2sc(=S)n(C)c2C)cc1	NR3A LBD binder 24
O=C(NN=C1CCCCCC1)c1c[nH]c2ccccc12	NR3A LBD binder 20
O=C(Nc1cccc(Cl)c1)C1=Cc2cc(Cl)ccc2OC1	NR3A LBD binder 20
CCCCn1c(NC(=O)c2ccco2)c(S(=O)(=O)c2ccc(C)cc2)c2nc3ccccc3nc21	rCAG RNA binder 59
CC(C)CNc1ccc2c(c1)OC[C@@H](CC(C)C)NS2(=O)=O	none (no result: NadD block, FAS TE block, NR3A LBD binder)
CC(=O)c1sc(N/N=C\c2ccc(Br)cc2)nc1C	NR3A LBD binder 16
